# Assay results reported in PubChem BioAssay (NCI).
# Compounds without any hit were thinned out: in the full panel of roughly 79,000, 15% have a hit. Values without a mark were called inactive. Active and inactive are the calls of the source. Cut-off read from the data, not from the text of the source: active = growth inhibition above about 70%; inactive = the rest.
# Assay: NCI Yeast Anticancer Drug Screen. Data for the sgs1 mgt1 strain (AID 161);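 note: 0% = growth of cultures given vehicle only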
# Conditions: S. cerevisiae sgs1 mgt1 strain, at 50.0 µM, hits give high values
# How it was run: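 Percent growth inhibition was derived by comparing compound-exposed mutant yeast with vehicle-exposed cultures. The strain carries alterations in DNA damage repair.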
row,SMILES,growth inhibition
1,CC(=O)NNc1nc(C)c(C(=O)NNC(=O)C(=O)Nc2c(C)cccc2C(C)C)s1,47%
2,COc1cc(C2CC(=O)c3ccccc3O2)ccc1O (stereo not drawn),92.2% (active)
3,CCC1CCC2C3CC=C4CC(OC(C)=O)C(N)CC4(C)C3CCC12C (stereo not drawn),89.2% (active)
4,COc1ccccc1C1c2cc3c(cc2OC(N2CCOCC2)C1C)OCO3 (stereo not drawn),26.4%
5,O=C1C=C/C(=C(/c2ccc(O)c(O)c2)c2ccccc2S(=O)(=O)O)C=C1O,5.3%
6,N#CSC#Cc1ccc(C#CSC#N)cc1,85% (active)
7,Cc1c2ccccc2c(CCl)c2ccc3ccccc3c12,98.3% (active)
8,Oc1ccc(C(=C(Br)c2ccccc2)c2ccc(O)cc2)cc1,85.1% (active)
9,Clc1ccc(/C=N/Nc2c3ccccc3nc3ccccc23)c(Cl)c1,87.8% (active)
10,CCCC#CCCOC(=O)c1cc([N+](=O)[O-])cc([N+](=O)[O-])c1,99.5% (active)
11,CCOc1ccc2c(c1)n([O-])c1ccccc1[n+]2=O,99.2% (active)
12,COc1ccc(/C(Cl)=C(\c2ccc(OCCN(C)C)cc2)c2ccc(OC(=O)C(C)(C)C)cc2)cc1,92.3% (active)
13,CCCCCCCCCCCCCCCCSC(=NC)NC,99.3% (active)
14,N#Cc1ccc(Oc2nc3ccccc3nc2-c2ccccc2)cc1,33.9%
15,Cc1ccc2c(c1)nc1n2C(N)=Nc2ccccc2S1,68.6%
16,COc1cc(NCc2ccc3nc(-c4ccccc4)c(N)nc3c2)cc(OC)c1OC,50%
17,O=C(OCCC1CCCCC1)c1cc([N+](=O)[O-])cc([N+](=O)[O-])c1,90.3% (active)
18,O=C1c2ccc3ccccc3c2CCC1[n+]1ccc2ccccc2c1 (stereo not drawn),70.7% (active)
19,Cc1cc(NC(=S)SCc2ccc(Cl)cc2)c([N+](=O)[O-])cc1C,97.3% (active)
20,N#CC(O)C(Br)(Br)Br (stereo not drawn),83.3% (active)

row,SMILES,growth inhibition
1,C[CH2][Ge]([CH2]C)[CH2]C.C[CH2][Ge]([Cl])[CH2]C.C[CH2][Ge][CH2]C,98.1% (active)
2,COC1C(=[N+]=[N-])C(=O)NC(=O)N1C1OC(COC(c2ccccc2)(c2ccccc2)c2ccccc2)C(O)C1O (stereo not drawn),66.8%
3,CC(=O)Oc1ccc(C)c(C(C)C(Cl)(Cl)Cl)c1 (stereo not drawn),58.3%
4,OC(c1ccccc1)c1cccc(Br)c1 (stereo not drawn),52.9%
5,CC/C(=C1\C=CC(=O)S1)C(CC)c1ccc(OC(C)=O)cc1 (stereo not drawn),99.3% (active)
6,COc1ccc(/C=C2/C(=O)NC3SC=C(c4cccc([N+](=O)[O-])c4)N23)cc1 (stereo not drawn),32.6%
7,O=C1O/C(=C2\OC(=O)c3ccccc32)c2ccccc21,-28.3%
8,Clc1ncccc1-n1cccc1/C=N\N=C/c1cccn1-c1cccnc1Cl,-10.6%
9,Clc1nc2cc3nc(Cl)c(Cl)nc3cc2nc1Cl,36.4%
10,CC(=O)c1c2c(cc3c1CC1(Cc4cc5c(cc4C1)C(=O)CCC5)C3)CCCC2 (stereo not drawn),8.95%
11,CCCCOS(=O)(=O)c1ccc(C)cc1,-9.45%
12,C[N+]1(c2ccccc2)C=C(c2ccccc2)SC1=S (stereo not drawn),60.5%
13,COc1ccc(/C=N/N=c2\[nH][nH]/c(=N\N=C\c3ccc(OC)c4ccccc34)c3ccccc23)c2ccccc12,86.9% (active)
14,CCCCCCCCCCCCCCCCN,99.2% (active)
15,CCCCCCCCCCCC[S+](C)C,89.5% (active)
16,CP(=O)(c1ccccc1)c1ccccc1,18.4%
17,CCCCCCCCCCCC(=O)OC/C=C/COC(=O)c1ccccc1,38.5%
18,O=C(O)CCC(O)=C1S(=O)(=O)OCCOS1(=O)=O,-1.5%
19,CCOC(=O)C1SC(=Nc2cccc(Cl)c2C)N=C1C (stereo not drawn),82% (active)

# Assay: NCI Yeast Anticancer Drug Screen. Data for the cln2 rad14 strain (AID 165);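 note: 0% = growth equal to vehicle treated cultures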
# Conditions: S. cerevisiae cln2 rad14 strain, at 5.0 µM (retest, dose inferred, filed as 0.5), hits give high values
# How it was run: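 Growth inhibition, relative to vehicle-treated controls, is the read-out. The test organism is a yeast strain with defined genetic alterations, cln2 rad14.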
row,SMILES,growth inhibition
1,CC(=O)NNc1nc(C)c(C(=O)NNC(=O)C(=O)Nc2c(C)cccc2C(C)C)s1,0%
2,COc1cc(C2CC(=O)c3ccccc3O2)ccc1O (stereo not drawn),-16%
3,CCC1CCC2C3CC=C4CC(OC(C)=O)C(N)CC4(C)C3CCC12C (stereo not drawn),45%
4,COc1ccccc1C1c2cc3c(cc2OC(N2CCOCC2)C1C)OCO3 (stereo not drawn),25%
5,O=C1C=C/C(=C(/c2ccc(O)c(O)c2)c2ccccc2S(=O)(=O)O)C=C1O,5%
6,N#CSC#Cc1ccc(C#CSC#N)cc1,99% (active)
7,Cc1c2ccccc2c(CCl)c2ccc3ccccc3c12,99% (active)
8,Oc1ccc(C(=C(Br)c2ccccc2)c2ccc(O)cc2)cc1,99% (active)
9,Clc1ccc(/C=N/Nc2c3ccccc3nc3ccccc23)c(Cl)c1,-47%
10,CCCC#CCCOC(=O)c1cc([N+](=O)[O-])cc([N+](=O)[O-])c1,-7%
11,CCOc1ccc2c(c1)n([O-])c1ccccc1[n+]2=O,31%
12,COc1ccc(/C(Cl)=C(\c2ccc(OCCN(C)C)cc2)c2ccc(OC(=O)C(C)(C)C)cc2)cc1,10%
13,CCCCCCCCCCCCCCCCSC(=NC)NC,25%
14,N#Cc1ccc(Oc2nc3ccccc3nc2-c2ccccc2)cc1,-6%
15,Cc1ccc2c(c1)nc1n2C(N)=Nc2ccccc2S1,-10%
16,COc1cc(NCc2ccc3nc(-c4ccccc4)c(N)nc3c2)cc(OC)c1OC,5%
17,O=C(OCCC1CCCCC1)c1cc([N+](=O)[O-])cc([N+](=O)[O-])c1,6%
18,O=C1c2ccc3ccccc3c2CCC1[n+]1ccc2ccccc2c1 (stereo not drawn),-5%
19,Cc1cc(NC(=S)SCc2ccc(Cl)cc2)c([N+](=O)[O-])cc1C,42%
20,N#CC(O)C(Br)(Br)Br (stereo not drawn),6%

row,SMILES,growth inhibition
1,C[CH2][Ge]([CH2]C)[CH2]C.C[CH2][Ge]([Cl])[CH2]C.C[CH2][Ge][CH2]C,8%
2,COC1C(=[N+]=[N-])C(=O)NC(=O)N1C1OC(COC(c2ccccc2)(c2ccccc2)c2ccccc2)C(O)C1O (stereo not drawn),14%
3,CC(=O)Oc1ccc(C)c(C(C)C(Cl)(Cl)Cl)c1 (stereo not drawn),8%
4,OC(c1ccccc1)c1cccc(Br)c1 (stereo not drawn),-1%
5,CC/C(=C1\C=CC(=O)S1)C(CC)c1ccc(OC(C)=O)cc1 (stereo not drawn),0%
6,COc1ccc(/C=C2/C(=O)NC3SC=C(c4cccc([N+](=O)[O-])c4)N23)cc1 (stereo not drawn),34%
7,O=C1O/C(=C2\OC(=O)c3ccccc32)c2ccccc21,1%
8,Clc1ncccc1-n1cccc1/C=N\N=C/c1cccn1-c1cccnc1Cl,4%
9,Clc1nc2cc3nc(Cl)c(Cl)nc3cc2nc1Cl,26%
10,CC(=O)c1c2c(cc3c1CC1(Cc4cc5c(cc4C1)C(=O)CCC5)C3)CCCC2 (stereo not drawn),22%
11,CCCCOS(=O)(=O)c1ccc(C)cc1,1%
12,C[N+]1(c2ccccc2)C=C(c2ccccc2)SC1=S (stereo not drawn),1%
13,COc1ccc(/C=N/N=c2\[nH][nH]/c(=N\N=C\c3ccc(OC)c4ccccc34)c3ccccc23)c2ccccc12,-7%
14,CCCCCCCCCCCCCCCCN,54%
15,CCCCCCCCCCCC[S+](C)C,17%
16,CP(=O)(c1ccccc1)c1ccccc1,18%
17,CCCCCCCCCCCC(=O)OC/C=C/COC(=O)c1ccccc1,0%
18,O=C(O)CCC(O)=C1S(=O)(=O)OCCOS1(=O)=O,-42%
19,CCOC(=O)C1SC(=Nc2cccc(Cl)c2C)N=C1C (stereo not drawn),27%
